Cell viability, % of control (lower = more cytotoxic), viability (% of control) and Potency data for 13 compounds are collected here from PubChem BioAssay (NCATS).

Values joined by “and” are separate entries in the source; they are usually repeats but may differ in a detail not shown here. Equal values may be shown once. Inconclusive results are not listed. Active and inactive are the calls of the source. Unless noted, the call rests on the fitted dose curve; in most records, active means well fitted curve in the direction sought with a large enough effect; inconclusive means small, poorly fitted or top-dose-only effect, or another doubt; inactive means no such curve, though single readings can be large; an effect the other way counts as inactive or inconclusive.

Assay [1] can be described thus: High-throughput drug toxicity screening in the BPDCN cell line Gen2.2 (AID 1224824; call rule not given here;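 further: cells exposed to compounds for 48 h before reading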). The conditions noted are these: Gen2.2 BPDCN cells; at 45.8 µM (top of the series) unless noted. Summed up:
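Gen2.2, 500 cells/well, phenol red-free RPMI/10% FBS/Pen-Strep; 48 h cpd, 37 °C/5% CO2; CTG lum, 15 min RT. Norm: DMSO = 100%, bortezomib 9.2 uM final = 0%.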

The nature of assay [2]: High-throughput drug toxicity screening in the BPDCN cell line Cal-1 (AID 1224825; call rule not given here). The conditions noted are these: Cal-1 BPDCN cell viability, qHTS; at 45.8 µM (top of the series) unless noted. The gist of the method: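 Viability of the BPDCN line Cal-1 is measured as ATP-based luminescence (CellTiter-Glo) following 48 h incubation with compounds. Percent activity uses DMSO-treated wells as 100% and 9.2 uM bortezomib as 0%.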

The nature of assay [3]: qHTS assay for measurement of the activity of small molecule inhibitors on Zika virus induced Caspase-3 activity in human iPSC derived neural progenitor cells (hNPCs) (AID 1224857). Further: % of control where 0% means no effect; nearly all actives have a fitted effect of over 65% in size. The gist of the method:
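In medium with heparin 2 ug/ml and cyclopamine 2 uM, hNPCs (350 cells/well) received compound for one hour and then Zika virus at 2 FFU/cell; caspase activity was measured by Caspase-Glo 3/7 luminescence 6 h post-infection.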

The nature of assay [4]: qHTS assay for measurement of the activity of small molecule inhibitors on Zika virus induced Caspase-3 activity in human astrocytoma cells (AID 1224859).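 Further: plate controls were ZIKV-infected untreated cells for no effect and uninfected cells for full effect.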 The gist of the method:
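A cell-based luminescent caspase-3/7 assay used SNB-19 cells infected with ZIKV (2 FFU/cell) for 6 h following 1 h compound pretreatment.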

The nature of assay [5]: qHTS Screen of the MIPE 4.0 Collection Against Ewings Sarcoma (RDES) (AID 1259252). Further: nearly all actives have a fitted effect of over 35% in size. Further: potency means the concentration at half of the fitted maximal effect. Summed up:
(§1)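 Measured: ATP luminescence (CellTiter-Glo) 10 min after reagent addition, following 48 h drug treatment. Relative luciferase units converted to percent activity, with no-cell wells as full and DMSO wells as zero inhibition.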

Assay [6] can be described thus: qHTS Screen of the MIPE 4.0 Collection Against Ewings Sarcoma (TC71) (AID 1259253). Further: nearly all actives have a fitted effect of over 40% in size. Further: potency means the concentration at half of the fitted maximal effect. Summed up: as §1
On the technique in general: Quantitative high-throughput screening tests each substance at several concentrations.

Assay [7] can be described thus: qHTS Screen of the MIPE 4.0 Collection Against Ewings Sarcoma (EW8) (AID 1259255). Further: nearly all actives have a fitted effect of over 35% in size. Further: potency means the concentration at half of the fitted maximal effect.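 On viability: 100% = DMSO-treated cells and 0% = medium-only wells without cells.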 Summed up: as §1
Assay [8] can be described thus: qHTS Screen of the MIPE 4.0 Collection Against Ewings Sarcoma (TC32) (AID 1259256). Further: nearly all actives have a fitted effect of over 45% in size. Further: potency means the concentration at half of the fitted maximal effect. Summed up:
as §1

A short description of assay [9]: P-glycoprotein substrates identified in KB-8-5-11 adenocarcinoma cell line, qHTS therapeutic library screen (AID 1346987). Further: nearly all actives have a fitted effect of over 65% in size. Further: potency means the concentration at half of the fitted maximal effect. Summed up:
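Human cervical adenocarcinoma KB-8-5-11 cells, selected in colchicine to over-express P-gp and assayed without it, were exposed for 72 h to titrated compounds. An ATP-based luminescent viability signal gave AC50.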

As to `N#CNC(=NCCCCCCOc1ccc(Cl)cc1)Nc1ccncc1`, in assay [1], the cell viability, % of control (lower = more cytotoxic) was found to be 25.6%. For the same compound, the viability (% of control) in assay [2] stood at 2.53%. The Potency entry in [3], in assay [4], in assay [5] and in [8] was “inactive” each time. Moreover, the Potency is 1.3 nM (active) in assay [6], 3 nM (active) in [7] and 4.2 nM (active) in [9].
Regarding `CC(C)C[C@H](NC(=O)[C@@H](NC(=O)c1cccc(-c2ccccc2)n1)[C@@H](C)O)B(O)O`, the cell viability, % of control (lower = more cytotoxic) in assay [1] was found to be 3.77%. In assay [2], the viability (% of control) was 4.67%. Further, the Potency entry in assay [3] and in assay [4] was “inactive” each time. Also, the Potency was 59 nM (active) in assay [5]; 74.3 nM (active) in assay [6]; 37.2 nM (active) in assay [7]; 66.2 nM (active) in [8]; 833 nM (active) and 820 nM (active) in [9].
On to `C=C(C)[C@@H]1CC[C@]2(C)CC[C@]3(C)[C@H](CC[C@@H]4[C@@]5(C)CC[C@H](O)C(C)(C)[C@H]5CC[C@]43C)[C@@H]12`, for which, in assay [1], the cell viability, % of control (lower = more cytotoxic) turned out to be 162%. Besides, the viability (% of control) in assay [2] amounted to 121%. Further, the Potency result in [3], in assay [4], in assay [5], in assay [6], in [7] and in [8] was “inactive” each time. In assay [9], the Potency entry was “inactive”.
Take `C[C@H](NCc1ccc2c(c1)nc(NC(=O)c1ccc(-c3cn[nH]c3)s1)n2CCc1ccccc1)C(C)(C)C`: the cell viability, % of control (lower = more cytotoxic) in assay [1] stood at 9.44%. For the same compound, the viability (% of control) in assay [2] was determined as 2.31%. Further, the Potency result in [3] and in [4] was “inactive” in each case. The Potency in assay [5] is 2350 nM (active); in assay [6], 1480 nM (active); in assay [7] it was 2090 nM (active); in assay [8] it was 2960 nM (active); in [9], 2350 nM (active).
Take `c1ccc(CNc2nc(NCc3ccccc3)c3ccccc3n2)cc1`: the cell viability, % of control (lower = more cytotoxic) in [1] is 6.1%. For the same compound, the viability (% of control) in [2] came to 2.67%. For the same compound, the Potency entry in [3] and in assay [4] was “inactive” throughout. Also, the Potency was 20900 nM (active) in assay [5]; 26400 nM (active) in [6]; 20900 nM (active) in [7]; 23500 nM (active) in assay [8]; 20900 nM (active) in assay [9].
Turning to `CCCNC(=O)[C@H]1O[C@H]1C(=O)N[C@H](C(=O)N1CCC[C@@H]1C(=O)OC)C(C)CC` (some centres not stated), the cell viability, % of control (lower = more cytotoxic) in assay [1] came to 18.6%. Also, the viability (% of control) in assay [2] was found to be 8.18%. The Potency result in assay [3], in [4] and in assay [9] was “inactive” in each case. Also, the Potency is 3320 nM (active) in assay [5], 6620 nM (active) in [6], 11800 nM (active) in assay [7] and 5260 nM (active) in assay [8].
On to `C[C@]12C=CC(=O)N[C@@H]1CC[C@H]1[C@H]3CC[C@@H](C(=O)Nc4cc(C(F)(F)F)ccc4C(F)(F)F)[C@@]3(C)CC[C@@H]12`, for which, in assay [1], the cell viability, % of control (lower = more cytotoxic) is 58.7%. For the same compound, in assay [2], the viability (% of control) was 93%. Besides, the Potency entry in assay [3], in assay [4], in [5], in assay [6], in assay [7] and in assay [8] was “inactive” each time. The Potency entry in assay [9] was “inactive”.
Take `C=CC(=O)Nc1cccc(Nc2nc(NC3CCC(N(C)C)CC3)nc3c2ncn3C(C)C)c1` (configuration not stated): the cell viability, % of control (lower = more cytotoxic) in assay [1] came out at 5.58%. The viability (% of control) in assay [2] came out at 2.19%. For the same compound, the Potency entry in assay [3], in assay [4] and in assay [9] was “inactive” each time. Also, the Potency is 14.8 nM (active) in assay [5], 469 nM (active) in assay [6], 526 nM (active) in assay [7] and 418 nM (active) in assay [8].
Consider `COC(=O)[C@@H]1[C@H]2C[C@@H]3c4[nH]c5ccccc5c4CCN3C[C@@H]2CC[C@@H]1O`, for which the cell viability, % of control (lower = more cytotoxic) in assay [1] came out at 24.1%. The viability (% of control) in [2] is 21.8%. Besides, the Potency result in assay [3], in assay [4], in assay [5], in assay [6], in assay [7] and in assay [8] was “inactive” throughout. Besides, the Potency result in [9] was “inactive”.
For the compound `C[C@@H](Oc1ccc2[nH]nc(C=Cc3cnn(CCO)c3)c2c1)c1c(Cl)cncc1Cl`, in assay [1], the cell viability, % of control (lower = more cytotoxic) came to 8.4%. Further, in [2], the viability (% of control) worked out at 6.51%. Also, the Potency result in [3] and in assay [4] was “inactive” in each case. Further, the Potency in assay [5] was 3320 nM (active); in assay [6], 662 nM (active); in assay [7], 418 nM (active); in [8] it was 264 nM (active); in [9], 332 nM (active).
For the compound `NC(=O)c1ncn([C@@H]2O[C@H](CO)[C@@H](O)[C@@H]2O)c1O`, the cell viability, % of control (lower = more cytotoxic) in [1] turned out to be 113%. The viability (% of control) in assay [2] was determined as 102%. Also, the Potency entry in [3], in [4], in [5], in assay [6], in assay [7] and in assay [8] was “inactive” throughout. The Potency entry in [9] was “inactive”.
As to `OCC(O)C(O)C(O)CO` (configuration not stated), in [1], the cell viability, % of control (lower = more cytotoxic) was found to be 59.2%. The viability (% of control) in [2] was 66.8%. Moreover, the Potency result in assay [3], in assay [4], in assay [5], in assay [6], in [7] and in assay [8] was “inactive” each time. The Potency entry in [9] was “inactive”.
Turning to `C=C(C)[C@@H]1CC[C@]2(C(=O)O)CC[C@]3(C)[C@H](CC[C@@H]4[C@@]5(C)CC[C@H](O)C(C)(C)[C@@H]5CC[C@]43C)[C@@H]12`, the cell viability, % of control (lower = more cytotoxic) in [1] turned out to be 61.6%. Also, the viability (% of control) in [2] was 85.4%. For the same compound, the Potency result in assay [3], in [4], in assay [5], in assay [6], in assay [7] and in assay [8] was “inactive” in each case. For the same compound, in assay [9], the Potency result is “inactive”.
